Screening data from PubChem BioAssay.
Pf Dd2 inh – blocks growth of Plasmodium falciparum Dd2 parasites | activity change, % at 10 µM | hit rate 2.3% among 94,000 | P. falciparum Dd2 growth, SYBR Green, 72 h; stronger effect = lower value; in the data active = activity change below about -80%; inconclusive = no clear call, values can overlap the other calls
C diff growth – inhibitors of Clostridium difficile growth; Clostridium difficile clinical isolate growth, OD600, 24 h; stronger effect = lower value; growth activity, negative = inhibition, % at 16 µg/mL (by protocol); hit rate 0.25% among 86,000; AID 1259249;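 active = mean growth activity at or below -80% and every replicate also at or below -80%; inconclusive = mean at or below -80% but some replicate above -80%; inactive = mean growth activity above -80%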
T cruzi growth-1 – T. cruzi proliferation inhibition; AID 624255; inhibition, % at 8.34 µM; hit rate 5.9% among 77,000; T. cruzi beta-gal in NIH3T3, GalScreen luminescence, 90 h;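 active = mean inhibition above about 93%, with at least 55% of replicates each passing it, limit read from the data, passing the limit was not always enough; inconclusive = only one of those two conditions holds; inactive = neither condition holds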
T cruzi growth-2 – blocks T. cruzi growth in NIH3T3 host cells; shares compounds with T cruzi growth-1; T. cruzi beta-gal in NIH3T3, GalScreen luminescence, 90 h; hit rate 72% among 5,600; inhibition, % at 8.35 µM;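 active = mean replicate inhibition above about 95% and at least 55% of replicates individually reaching it, limit read from the data; inconclusive = only one of the two criteria is met; inactive = neither criterion is met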
T cruzi growth-3 – Trypanosoma cruzi proliferation inhibition. shares compounds with T cruzi growth-1. T. cruzi beta-gal in NIH3T3, GalScreen luminescence, 90 h. inhibition, % at 2.09 µM. hit rate 21% among 5,600. AID 651740;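 active = mean inhibition above about 95%, with at least 55% of replicates also reaching it, limit read from the data; inconclusive = meets just one of the two conditions; inactive = meets neither condition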
3T3 cytotox – kills mouse NIH/3T3 fibroblasts; shares compounds with T cruzi growth-1; NIH/3T3 viability, CellTiter-Glo ATP luminescence, 90 h; cytotoxicity (signal decrease), % at 8.35 µM; hit rate 14% among 5,600; AID 651742;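 active = mean signal decrease across replicates above about 35% based on untreated-well scatter, with enough replicates individually passing, limit read from the data; inconclusive = no rule stated though some were filed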
3T3 cytotox 2 – cytotoxicity in mouse NIH/3T3 fibroblasts. inhibition, % at 24.9 µM. shares compounds with T cruzi growth-1. AID 651744. NIH/3T3 viability, CellTiter-Glo ATP luminescence, 90 h. hit rate 56% among 5,600;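 active = mean loss of cell viability signal at or above a set limit, and enough replicates individually reaching it; inconclusive = meets only the mean limit or only the replicate share; inactive = meets neither condition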
Hits are given with their value; ! = not active in a repeat. Only some compounds are listed: those with a hit (about 6.7% of all), similar ones and a draw of the others.

Results for Cc1cccc(-c2ccc([C@@H]3[C@@H](CO)N4C(=O)CN(C(=O)c5ccc6c(c5)OCO6)C[C@H]34)cc2)c1 ?
Pf Dd2 inh: inactive; C diff growth: inactive

What do the screens show for `CCS(=O)(=O)N1CCCCN2[C@H](CO)[C@H](c3ccc(C#Cc4ccccc4OC)cc3)[C@@H]2C1`?
Pf Dd2 inh: inactive; C diff growth: inactive; T cruzi growth-1: 112; T cruzi growth-2: 106; T cruzi growth-3: inactive; 3T3 cytotox: 42; 3T3 cytotox 2: 51

Results for O=C(C[C@H]1C[C@@H]2c3cc(NC(=O)C4CCOCC4)ccc3O[C@@H]2[C@H](CO)O1)NCc1ccc(Cl)cc1 ?
Pf Dd2 inh: inactive; C diff growth: inactive; T cruzi growth-1: inactive

Results for COc1ccc(S(=O)(=O)N2CCCCN3[C@H](CO)[C@@H](c4ccc(C#CC5CC5)cc4)[C@H]3C2)cc1 ?
Pf Dd2 inh: inactive; C diff growth: inactive; T cruzi growth-1: inconclusive; T cruzi growth-2: 107; T cruzi growth-3: 106; 3T3 cytotox: inactive; 3T3 cytotox 2: 106

How did C[C@@H]1CN([C@@H](C)CO)S(=O)(=O)c2ccc(-c3ccncc3)cc2O[C@H]1CN(C)C(=O)c1cccc(F)c1 do in these assays?
Pf Dd2 inh: inactive; C diff growth: inactive; T cruzi growth-1: 110.6; T cruzi growth-2: 96.4; T cruzi growth-3: inactive; 3T3 cytotox: inactive; 3T3 cytotox 2: 24.6

What do the screens show for `CCC(=O)N(C)C[C@H]1Oc2ncc(/C=C/c3ccccc3)cc2C(=O)N([C@@H](C)CO)C[C@H]1C`?
Pf Dd2 inh: inactive; C diff growth: inactive; T cruzi growth-1: inactive

What do the screens show for `C[C@H](CO)N1C[C@H](C)[C@H](CN(C)C(=O)Nc2cc(F)ccc2F)Oc2cc(-c3ccc(C#N)cc3)ccc2S1(=O)=O`?
Pf Dd2 inh: inactive; C diff growth: inactive; T cruzi growth-1: inactive

How did C[C@@H]1CN([C@@H](C)CO)S(=O)(=O)c2ccc(C#CC(C)(C)O)cc2O[C@H]1CN(C)CC1CCCC1 do in these assays?
Pf Dd2 inh: inactive; T cruzi growth-1: inactive

What do the screens show for `C[C@@H]1CN([C@@H](C)CO)C(=O)c2cc(C#CCN(C)C)cnc2O[C@H]1CN(C)Cc1ccc(C(=O)O)cc1`?
Pf Dd2 inh: inactive; C diff growth: inactive; T cruzi growth-1: inactive

Results for CCCNC(=O)[C@@H]1[C@@H](CO)[C@@H]2Cn3c(cccc3=O)[C@H]1N2Cc1cccc(Cl)c1 ?
Pf Dd2 inh: inactive; C diff growth: inactive; T cruzi growth-1: inactive

Results for COc1ccc(-c2ccc3c(c2)O[C@@H](CN(C)CC2CC2)[C@@H](C)CN([C@H](C)CO)S3(=O)=O)cc1 ?
Pf Dd2 inh: inactive; C diff growth: inactive; T cruzi growth-1: inactive

Results for N#C[C@@H]1[C@H](c2ccc(C3=CCCCC3)cc2)[C@H](CO)N1S(=O)(=O)c1cccc(F)c1 ?
Pf Dd2 inh: inactive; C diff growth: inactive; T cruzi growth-1: 103; T cruzi growth-2: 102; T cruzi growth-3: inactive; 3T3 cytotox: inactive; 3T3 cytotox 2: 79

Results for CN1C(=O)c2cc(NS(=O)(=O)c3cccc(F)c3)ccc2OC[C@@H]2O[C@@H](CC(=O)NCCN3CCCCC3)CC[C@@H]21 ?
Pf Dd2 inh: inactive; C diff growth: inactive; T cruzi growth-1: inactive

How did N#C[C@@H]1[C@@H](c2ccc(C3=CCCC3)cc2)[C@H](CO)N1C(=O)c1cccc(F)c1 do in these assays?
Pf Dd2 inh: inactive; C diff growth: inactive; T cruzi growth-1: inactive

How did CCC(=O)N1CC2(CN(C(C)=O)C2)c2c([nH]c3cc(OC)ccc23)[C@@H]1CO do in these assays?
Pf Dd2 inh: inactive; C diff growth: inactive

How did C[C@H](CO)N1C[C@H](C)[C@H](CN(C)Cc2ccc(C(=O)O)cc2)OCc2cnnn2CCCC1=O do in these assays?
Pf Dd2 inh: inactive; C diff growth: inactive

What do the screens show for `C[C@H]1CN([C@@H](C)CO)C(=O)c2cccc(NC(=O)CCCCCC(=O)Nc3ccccc3N)c2O[C@H]1CN(C)S(=O)(=O)c1ccccc1`?
Pf Dd2 inh: inactive; C diff growth: inactive

What do the screens show for `CO[C@H]1CN(C)C(=O)c2ccc(NC(=O)C3CC3)cc2OC[C@H](C)N(C(=O)Cc2ccccn2)C[C@@H]1C`?
Pf Dd2 inh: inactive; T cruzi growth-1: inactive

Results for C[C@H](CO)N1C[C@H](C)[C@H](CN(C)S(=O)(=O)c2ccccc2)Oc2ncc(C#Cc3ccccc3F)cc2C1=O ?
Pf Dd2 inh: inactive; C diff growth: inactive; T cruzi growth-1: 113; T cruzi growth-2: 104; T cruzi growth-3: inactive; 3T3 cytotox: inactive; 3T3 cytotox 2: 55

What do the screens show for `Cc1noc(C)c1NC(=O)Nc1ccc2c(c1)C(=O)N([C@H](C)CO)C[C@@H](C)[C@H](CN(C)Cc1ccc(C(F)(F)F)cc1)OCCCC[C@H](C)O2`?
Pf Dd2 inh: inactive; C diff growth: inactive; T cruzi growth-1: inconclusive; T cruzi growth-2: 114; T cruzi growth-3: inactive; 3T3 cytotox: inactive; 3T3 cytotox 2: 69

Results for O=C(CCN1CCCCC1)N[C@@H]1CC[C@H](CCNS(=O)(=O)c2ccc(F)cc2)O[C@@H]1CO ?
Pf Dd2 inh: inactive; C diff growth: inactive; T cruzi growth-1: inactive

How did C[C@H](CO)N1C[C@H](C)[C@H](CN(C)C(=O)c2ccccn2)Oc2cc(C#Cc3ccc(F)cc3)ccc2S1(=O)=O do in these assays?
Pf Dd2 inh: inactive; C diff growth: inactive; T cruzi growth-1: 118.9!; T cruzi growth-2: 98.7; T cruzi growth-3: inactive; 3T3 cytotox: inactive; 3T3 cytotox 2: inactive

How did C[C@H](CO)N1C[C@H](C)[C@H](CN(C)S(=O)(=O)c2cccs2)OCCCC[C@H](C)Oc2ccc(NC(=O)Nc3ccc4c(c3)OCO4)cc2C1=O do in these assays?
Pf Dd2 inh: inactive; C diff growth: inactive; T cruzi growth-1: 86; T cruzi growth-2: 106; T cruzi growth-3: inactive; 3T3 cytotox: inactive; 3T3 cytotox 2: 27

How did O=C(C[C@H]1C=C[C@H](NC(=O)c2cccc(F)c2)[C@H](CO)O1)NCc1ccc(Oc2ccccc2)cc1 do in these assays?
Pf Dd2 inh: inactive; C diff growth: inactive

How did O=C(c1ccccc1F)N1C[C@H]2O[C@@H](CNS(=O)(=O)c3ccccc3)CC[C@H]21 do in these assays?
Pf Dd2 inh: inactive; C diff growth: inactive

Results for O=C(C[C@@H]1C[C@@H]2c3cc(NC(=O)NC4CCCC4)ccc3O[C@@H]2[C@@H](CO)O1)NCc1cccnc1 ?
Pf Dd2 inh: inactive; C diff growth: inactive

What do the screens show for `C[C@H]1CN([C@@H](C)CO)C(=O)c2cccc(NC(=O)c3ccc(-c4nccs4)cc3)c2O[C@H]1CN(C)Cc1ccc(Oc2ccccc2)cc1`?
Pf Dd2 inh: inactive; T cruzi growth-1: inactive
